BoNT F protease = inhibitors of Botulinum neurotoxin F light chain protease; Multiplex microsphere protease cleavage assay, flow cytometry; inhibition, % at 10 µM; 360,000 tested, 0.22% active; in the data active = inhibition above about 35%, passing the limit was not always enough; inconclusive = no clear call, values can overlap the other calls; also: plate controls were buffer without enzyme for full effect and enzyme alone for no effect
MazEF act = MazEF (E. coli) toxin RNase activation; P0AE70; 350,000 tested, 0.32% active; AID 504720; FAM/BHQ RNA-DNA oligo cleavage fluorescence, 5 h; activation, % at 20 µM; in the data active = activation above about 50%
PfHsp40 rescue = rescue of PfHsp40-mediated yeast toxicity; 340,000 tested, 0.68% active; AID 504582; growth rescue, % at 12.5 µM; S. cerevisiae expressing PfHsp40, growth rescue, ATP luminescence; in the data active = growth rescue above about 28%, passing the limit was not always enough; inconclusive = no clear call, values can overlap the other calls;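 also: yeast W303a lacking pdr1 and pdr3 grown in galactose medium; growth measured after three days at 30 °C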
BoNT A protease = blocks Botulinum neurotoxin A light chain protease | 360,000 tested, 0.17% active | AID 588499 | inhibition, % at 10 µM | multiplex microsphere protease substrate cleavage, flow cytometry; also: plate controls were buffer without enzyme for full effect and enzyme alone for no effect
Anthrax LF prot = inhibitors of Bacillus anthracis lethal factor protease; P15917; multiplex microsphere protease cleavage assay, LF; inhibition, % at 10 µM; 360,000 tested, 0.12% active; AID 588501; also: plate controls were buffer without enzyme for full effect and enzyme alone for no effect
Target sequence (P15917 whole entry, looked up): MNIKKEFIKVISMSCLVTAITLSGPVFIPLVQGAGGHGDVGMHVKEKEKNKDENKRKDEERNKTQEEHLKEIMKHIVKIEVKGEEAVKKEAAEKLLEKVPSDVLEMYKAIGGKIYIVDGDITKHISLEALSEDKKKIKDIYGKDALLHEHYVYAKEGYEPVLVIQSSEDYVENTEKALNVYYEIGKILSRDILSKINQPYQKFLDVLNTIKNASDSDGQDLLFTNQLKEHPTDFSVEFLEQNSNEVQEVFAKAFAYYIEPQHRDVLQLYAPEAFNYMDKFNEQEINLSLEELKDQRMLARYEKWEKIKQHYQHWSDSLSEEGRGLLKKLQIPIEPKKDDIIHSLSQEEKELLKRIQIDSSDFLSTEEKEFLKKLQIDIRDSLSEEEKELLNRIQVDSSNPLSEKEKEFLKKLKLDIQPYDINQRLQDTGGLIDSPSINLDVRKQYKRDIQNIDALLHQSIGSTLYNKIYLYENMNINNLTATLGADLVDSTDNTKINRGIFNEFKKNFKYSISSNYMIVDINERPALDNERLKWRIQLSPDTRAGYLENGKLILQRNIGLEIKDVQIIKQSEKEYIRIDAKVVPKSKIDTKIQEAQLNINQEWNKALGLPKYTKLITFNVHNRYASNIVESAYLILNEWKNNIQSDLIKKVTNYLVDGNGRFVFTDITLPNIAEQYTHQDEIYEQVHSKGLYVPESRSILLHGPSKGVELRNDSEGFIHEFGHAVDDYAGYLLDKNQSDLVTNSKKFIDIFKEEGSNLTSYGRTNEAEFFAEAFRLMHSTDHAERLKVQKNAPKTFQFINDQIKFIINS
Autofluor counter = compound fluorescence in toxin protease inhibitor counterscreen. compound autofluorescence counterscreen, microsphere flow cytometry; active compounds read high. fluorescence intensity (concentration not given with the values). 360,000 tested, 3.1% active; in the data active = fluorescence intensity above about 16000; inconclusive = no clear call, values can overlap the other calls
Numbers without * were called inactive; u = inconclusive; x = not tested or not shown; ! = not confirmed by another sample. Most compounds without a hit are left out; they make up all but 4.3% or so of the library. Rule as the data show it, unless noted: active = inhibition above about 30%; inconclusive = no clear call, values can overlap the other calls; inactive = below that.

SMILES | BoNT F protease | MazEF act | PfHsp40 rescue | BoNT A protease | Anthrax LF prot | Autofluor counter
O=C(Cc1cccc(NC(=O)C2CCN(C(=O)CCc3ccccc3)CC2)c1)Nc1cccc(C(=O)N2CCCC2)c1 | -8 | 7 | -2 | -1 | 4 | 4193
Cc1ccccc1OCC(=O)Nc1c2c(nn1C(C)(C)C)CS(=O)(=O)C2 | 1 | -10 | -1 | -2 | 1 | 4645
COc1ccc(N=C2C(=O)Nc3ccccc32)cc1 | 1 | -2 | 0 | 0 | -2 | 22766*
CN(C)c1ccc(P(=O)(OCc2ccccc2)C(O)c2ccncc2)cc1 (stereo not drawn) | x | 7 | 1 | x | x | x
Clc1cccc(CON/C=N/c2ncnc3sccc23)c1 | -4 | -4 | 812* | 0 | 1 | 3393
COc1ccccc1C(=O)Nc1ccc2c(c1)OCO2 | -2 | 7 | 1 | 1 | -1 | 23284*
CC1(C)CC(=O)C(C=NCCN2CCN(C(=O)Cc3ccccc3)CC2)=C(O)C1 | -17 | 2 | -1 | -2 | -4 | 12206
Cc1ccc(Cn2c(=O)c3ccccc3n3c(SCC(=O)N4CCCCC4C)nnc23)cc1 (stereo not drawn) | 2 | -17 | 1 | u | 2 | 19920*
CCOC(=O)C1CCN(c2nc3ccccc3nc2C(C#N)C(=O)OC(C)COC)CC1 (stereo not drawn) | -6 | -11 | 2 | 11 | 15 | 4308
COc1ccc(C(=O)CC(=O)Nc2ccc([N+](=O)[O-])cc2)cc1 | -19 | -21 | 1 | -1 | 9 | 3498
COc1cc([N+](=O)[O-])cc(/C=N/N(CCC#N)C(C)=O)c1O | 2 | -24 | 1 | -1 | 1 | 4584
COc1cc(NC(=O)c2c(F)c(F)c(F)c(F)c2F)c(OC)cc1Cl | 1 | 7 | 0 | 2 | -2 | 21733*
COC(=O)CSc1nnc(CNC(=O)c2cccc(C)c2)n1-c1ccccc1OC | 5 | 8 | -1 | u | -6 | 22455*
O=C(O)CSc1nnc(-c2ccncc2)n1C1CCCCC1 | 4 | 6 | 0 | u | 0 | 19539*
Cc1cccc(C)c1-n1nnnc1C1(C)CCC(=O)N1Cc1cccnc1 (stereo not drawn) | 1 | x | x | 1 | 4 | 5114
CCCCNC(=O)C1(C)CCN1C(=O)c1ccc2ccccc2n1 (stereo not drawn) | -9 | x | x | 0 | 1 | 3571
CCn1c(=O)n(CC(=O)N2CC(C)CC(C)C2)c(=O)c2ccccc21 (stereo not drawn) | 0 | 3 | 1 | 0 | -3 | 20034*
Cc1ccc(C(C)NC(=O)c2ccco2)cc1 (stereo not drawn) | 5 | 4 | -1 | u | u | u
O=C(NNS(=O)(=O)c1ccccc1[N+](=O)[O-])c1ccc(O)cc1 | -5 | 2 | 1 | -1 | 0 | 24381*
CCCCCCC(=O)Nc1ccc(C(=O)N2CCCC2)cc1 | -4 | -3 | -2 | 0 | -6 | 11443
CCOC(=O)c1c(CN2CCCCC2)oc2ccc(OC)cc12 | 0 | -6 | 0 | 1 | 0 | 19520*!
N#CCCn1c(-c2nonc2NC(=O)c2ccccc2Cl)nc2ccccc21 | -15 | 81* | -1 | -2 | -4 | 9411
CCOC(=O)C1CCN(Cc2ccc(F)c(Br)c2)CC1 | -1 | -3 | 0 | u | -1 | 20738*
CC(OC(=O)CN1C(=O)c2ccccc2C1=O)C(=O)N(C)c1ccccc1 (stereo not drawn) | 0 | 5 | 0 | 0 | -2 | u
CCOC(=O)C1C(=O)NC(c2ccccc2)=NC1c1ccc(Cl)cc1 (stereo not drawn) | 1 | 9 | 1 | 2 | -2 | 22764*
SMILES | BoNT F protease | MazEF act | PfHsp40 rescue | BoNT A protease | Anthrax LF prot | Autofluor counter
CCOC(=O)C1CCN(Cc2ccc(F)cc2F)CC1 | -8 | -1 | -1 | -2 | 0 | 8227
COC(=O)C1C2c3ccccc3C(c3ccccc32)C1(C)C(=O)OC (stereo not drawn) | 3 | 11 | 35* | 0 | 2 | 2756
CCOC(=O)c1cc(OC(=O)c2cccc([N+](=O)[O-])c2)n(-c2ccccc2)n1 | -3 | -5 | 22 | u | 0 | 17208*
Cc1ccc(C)c(S(=O)(=O)N2CCCC2CNC(=O)C(=O)NC2CCCC2)c1 (stereo not drawn) | 0 | 4 | 1 | -3 | -6 | 6599
Cc1sc2ncnc(SCC(=O)NC3CCCC3)c2c1C | 4 | -3 | 0 | 1 | -5 | 4274
COc1ccc(C(=O)Nc2nnc(C)s2)cc1S(=O)(=O)N1CCOCC1 | 3 | 1 | 1 | -2 | 1 | 6041
COc1ccc2nc(C)cc(SCC(=O)NNC(=O)COc3ccc(C)cc3)c2c1 | 7 | 51* | 0 | 0 | -4 | 8511
O=C1c2cccnc2C(=O)N1C1CCCCC1 | 2 | 3 | 0 | 2 | -1 | 21393*
CC(C)Nc1ncnc2c1ncn2[C@H]1CN(Cc2cccnc2)C[C@@H](CO)O1 | 0 | x | x | 0 | -6 | 2820
CN(C)c1ccsc1C(=O)NNS(=O)(=O)c1ccc(Cl)cc1 | 2 | -4 | 0 | 1 | 4 | 3750
COc1ccccc1NC(=O)CNS(=O)(=O)c1ccccc1 | -6 | -1 | 0 | u | 1 | 21927*
CC(C)(C)OC(=O)N1CCC(Cc2cc(-c3ccc(Cl)cc3)no2)(C(=O)O)CC1 | -4 | 4 | 1 | 0 | -6 | 3453
C/C(=N\Nc1nc(N)cc(Cl)n1)c1cccc(N)c1 | 4 | -1 | 0 | 0 | -1 | 2354
Cc1cc(C)cc(OCC(=O)Nc2cccc(C(=O)O)c2)c1 | -9 | 2 | 0 | u | 0 | 17933*
Cc1ccc(S(=O)(=O)c2nc(C(C)(C)C)oc2N2CCOCC2)cc1 | -2 | -7 | 0 | 0 | 1 | 16379*
Cn1cccc1/C=C1\CC(C(C)(C)C)C/C(=C\c2cccn2C)C1=O (stereo not drawn) | -4 | 108* | -1 | 3 | 2 | 7066
CCCCN(CCCC)S(=O)(=O)c1ccc2oc(C(=O)N3CCOCC3)c(C)c2c1 | -3 | 4 | 13 | -2 | -1 | 24116*
CC1=C(C(=O)OC(C)C)C(c2cccnc2)C2=C(CCCC2=O)N1 (stereo not drawn) | 3 | 8 | 2 | 0 | -8 | 5671
Cn1c(=O)c2c(ncn2CC(=O)OCC(=O)c2ccc(OC(F)F)cc2OC(F)F)n(C)c1=O | -7 | 8 | x | 0 | -3 | 3778
COc1cc(C(=O)OCC(=O)Nc2ccc3c(c2)OC(F)(F)O3)ccc1OCc1c(C)noc1C | -15 | 6 | 1 | -1 | -3 | 3487
Cc1c(C(=O)Nc2ccc(F)cc2)oc2ccc(S(=O)(=O)N3CCC4(CC3)OCCO4)cc12 | 5 | 3 | -1 | 4 | -1 | 21736*
COc1ccc(Cc2nc3ccc(C(=O)NCC4COCCO4)cc3o2)cc1OC (stereo not drawn) | -2 | 0 | 5 | 2 | -2 | 4017
COc1ccc2cc(C3=CCCC3(C)C(=O)O)ccc2c1 (stereo not drawn) | 3 | 1 | -1 | 0 | -6 | 3670
CCc1nc(NCc2cccnc2)c2oc3ccccc3c2n1 | 0 | 1 | -2 | 2 | -1 | 16165*
Cc1cc(N2CCCC2)c(F)cc1/C=C\[N+](=O)[O-] | 22 | 27 | -1 | 62* | 35* | 9071
CCCCCn1c(CN2CCN(c3cccc(Cl)c3)CC2)nc2c1c(=O)[nH]c(=O)n2C | -2 | -2 | 2 | 0 | -8 | 20547*

Compound activity: PubChem, several laboratories
